# Screening results deposited in PubChem by National Center for Advancing Translational Sciences (NCATS).
# GPT2 inh: blocks human glutamate pyruvate transaminase 2. Q8TD30. hit rate 0.25% among 100,000. Recombinant GPT2, coupled pyruvate oxidase/HRP Amplex Red fluorescence. Potency, µM (series often up to 57.7 µM), for inactives: top-dose activity change, negative = inhibition, actives largely listed as inhibitors; further: nearly all actives have a fitted effect of over 60% in size
#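 GPT2 10ng/uL, a-KG 250uM, L-Ala 2mM, HEPES pH7.5 + 0.0001% Tween; 30 min RT. Then Amplex mix (PO/HRP/ThPP), 30 min RT dark, fluorescence. AOA 50uM used as positive control.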
# NPR1 antag: human Npr1 receptor antagonism | HEK293 hNpr1 GloSensor cGMP, ANP-stimulated luminescence | Potency, µM (series often up to 46.3 µM), inactives show at the highest dose activity change, negative = inhibition, actives largely listed as inhibitors | hit rate 1.6% among 76,000; calls by dose curve; further: nearly all actives have a fitted effect of over 60% in size
# Target sequence (P16066 whole entry, looked up): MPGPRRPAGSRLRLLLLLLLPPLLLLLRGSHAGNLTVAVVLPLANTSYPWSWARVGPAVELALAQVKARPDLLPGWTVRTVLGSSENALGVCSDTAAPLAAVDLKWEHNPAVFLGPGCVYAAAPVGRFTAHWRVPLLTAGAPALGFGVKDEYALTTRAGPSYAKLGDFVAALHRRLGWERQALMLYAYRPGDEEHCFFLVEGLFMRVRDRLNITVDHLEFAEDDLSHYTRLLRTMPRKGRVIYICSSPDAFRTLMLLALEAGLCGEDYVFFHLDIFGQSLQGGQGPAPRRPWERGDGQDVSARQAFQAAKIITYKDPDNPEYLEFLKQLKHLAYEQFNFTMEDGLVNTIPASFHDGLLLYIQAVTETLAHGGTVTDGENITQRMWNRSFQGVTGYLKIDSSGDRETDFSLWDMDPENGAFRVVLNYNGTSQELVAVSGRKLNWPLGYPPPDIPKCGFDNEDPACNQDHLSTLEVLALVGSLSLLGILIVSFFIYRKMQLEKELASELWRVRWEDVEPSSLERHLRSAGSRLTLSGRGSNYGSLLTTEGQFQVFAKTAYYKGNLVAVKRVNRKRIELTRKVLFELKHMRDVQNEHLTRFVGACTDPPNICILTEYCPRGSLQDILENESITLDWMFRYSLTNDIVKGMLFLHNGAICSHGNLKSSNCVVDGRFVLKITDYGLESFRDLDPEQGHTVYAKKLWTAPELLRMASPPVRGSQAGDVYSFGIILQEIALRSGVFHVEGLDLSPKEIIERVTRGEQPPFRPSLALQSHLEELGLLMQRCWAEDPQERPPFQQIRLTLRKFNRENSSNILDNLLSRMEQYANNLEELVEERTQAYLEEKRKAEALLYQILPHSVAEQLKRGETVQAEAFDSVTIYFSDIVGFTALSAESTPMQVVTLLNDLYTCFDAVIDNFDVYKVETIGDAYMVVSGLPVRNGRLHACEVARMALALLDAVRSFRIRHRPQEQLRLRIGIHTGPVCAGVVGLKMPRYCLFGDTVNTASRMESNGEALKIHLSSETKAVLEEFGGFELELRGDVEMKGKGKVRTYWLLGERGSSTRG
#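 HEK293 cells stably expressing human Npr1 and cGMP GloSensor pGS-40F, loaded 2 h with 2% GloSensor reagent, given compound 30 min at room temperature. Luminescence read before and 20 min after 0.1 nM hNppA.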
# Luciferase inh: blocks purified firefly luciferase enzyme activity. P08659. purified P. pyralis luciferase, luminescence, biochemical. Potency, µM (series often up to 115 µM), usual class: inhibitors. hit rate 2.5% among 76,000. AID 1347043; further: nearly all actives have a fitted effect of over 65% in size
#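 Cell-free enzyme assay, 10nM P. pyralis luciferase, luciferin and ATP each at 10uM. Inhibition profiled over a 6-point titration, read as luminescence.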
# HEK293 tox: HEK 293 cell cytotoxicity; AID 1345083; Potency, µM (top dose mostly 115 µM), for inactives: at the highest dose activity change, negative = cytotoxicity, hits mostly inhibitors; HEK 293 viability, ATP luminescence (CellTiter-Glo), 48-72 h; hit rate 6.6% among 94,000; further: nearly all actives have a fitted effect of over 60% in size
#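 CellTiter-Glo luminescence (cellular ATP) was read after 48 or 72 hr of compound exposure at 37 degree Celsius. Cells were HEK 293 plated at 250 cells/well.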
# 3T3 cytotox: NIH 3T3 cell cytotoxicity | NIH 3T3 viability, CellTiter-Glo ATP luminescence, 48-72 h | Potency, µM (top dose mostly 96.7 µM), without a hit: top-dose activity change, negative = cytotoxicity, most hits filed as inhibitors | hit rate 4.3% among 94,000 | AID 1345082; further: nearly all actives have a fitted effect of over 55% in size
#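 NIH 3T3 cells at 400 cells/well received 23 nL of compound by pintool and were incubated 48 or 72 h at 37 °C. Viability was read as ATP-coupled CellTiter-Glo luminescence.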
# Active calls of the source: *; i = inactive; ? = inconclusive; · = no result given; ! = not confirmed by another sample; [ ] = remark or other dose. In the library only some 10% were active in any assay of this set; here they are far more common. Unless noted, the call rests on the fitted dose curve; in most records, active means well fitted curve in the direction sought with a large enough effect; inconclusive means small, poorly fitted or top-dose-only effect, or another doubt; inactive means no such curve, though single readings can be large; an effect the other way counts as inactive or inconclusive. On the % scale 0 is the no-effect control and ±100 the full control effect; potency means the concentration at half of the fitted maximal effect.
SMILES,GPT2 inh,NPR1 antag,Luciferase inh,HEK293 tox,3T3 cytotox
Cc1ccc(NC(=O)N2CCCCC2c2noc(COc3ccc(F)cc3)n2)cc1F (configuration not stated),i,-26%,i,45µM*,?
COc1ccc(-c2cccc(C(=O)N3CCN(C(=O)N(C)C)CC3)c2)nn1,·,·,·,-12%,-24%
COc1ccccc1CCC(=O)N1CCC2(CC1)NC(=O)N(c1ccccc1)N2,?,-8%,i,?,?
O=C(NCCc1ccccc1)c1cnc2n[nH]c(-c3ccccc3)c2n1,i,-17%[70.6 µM],i,-26%[172 µM],?
NC1(C(=O)N2CCCC(CCc3ccccc3F)C2)CCC1 (configuration not stated),-15%,2%,i,?,-26%
CC(C)(C)c1nc(C(=O)NCCc2ccc(Cl)cc2)n2ccccc12,-16%,·,·,-24%,?
COC(=O)[C@@H]1Cc2c([nH]c3ccccc23)[C@H]2C[C@H](NCCNC(C)=O)C[C@@H](c3ccccc3)N21,-6%,-1%,i,89µM*,?
Cc1ccc2oc(C(=O)NC3CC(=O)N(C(C)C)C3)c(C)c2c1 (configuration not stated),-27%,-2%,i,-20%,-20%
Cc1nn(-c2ccc(C(C)(C)C)cc2)c(C)c1[C@@H]1C=C[C@@H](NC(=O)CC(C)(C)CC(=O)O)C1,i,1%,?,i,?
O=C(NCc1cccc(C(F)(F)F)c1)C1CCN(Cc2ccccc2-c2ccccc2F)CC1,·,·,·,25µM*,?
Cc1ccc(-c2nc(C(=O)N3CCN(c4ccc(C)cc4)CC3)no2)cc1,4%,-1%,14µM*,2%,1%
COc1ccc(CO[C@H]2COCCN(c3nc4ccccc4s3)C2)cc1,-6%[88.5 µM],-5%[70.6 µM],?,100µM*,?
Cc1nn2c(c1-c1ccccc1Oc1ccccc1)N(C(=O)c1ccccc1)CCC2,-8%[88.5 µM],-25%[70.6 µM],i,56µM*,45µM*
COc1cccc(C(=O)Nc2cc(C3CCCC3)nn2C)c1,-2%[88.5 µM],·,·,?,?
CN(C)[C@@H]1CN(Cc2ccc(F)c(F)c2)CC[C@@H]1CO,i,·,·,-8%,-8%
COCCNC(=O)CC(c1ccc(Cl)cc1)c1c[nH]c2ccc([N+](=O)[O-])cc12 (configuration not stated),i,?,i,40µM*,?
O=C(Nc1ccc(Oc2ccccc2)cc1)O[C@@H]1CO[C@H]2[C@@H]1OC[C@@H]2NC(=O)c1ccccn1,2%,11µM*,?,?,?
O=C(Cc1cccc(Cl)c1)N1CCN(c2ccc3nnc(-c4ccccc4)n3n2)CC1,·,·,·,45µM*,?
COc1ccccc1OCc1cc(C(=O)NCc2cccc(C)c2)n[nH]1,4%,0%,i,?,-28%
Clc1ccc(-c2nnc([C@H]3CCN(Cc4c[nH]c5ccccc45)C3)o2)cc1,1%[88.5 µM],-28%[70.6 µM],i,?,112µM*
O=C(NC1CCN(c2cc(-c3ccccc3)[nH]n2)CC1)c1ccsc1,1%,-19%,?,79µM*,-6%
Cc1cccc(-c2noc([C@@H]3Cc4nc[nH]c4CN3C(=O)c3ccc(-c4ccccc4)cc3)n2)c1,-12%,-26%,i,35µM*,20µM*
CC(C)c1noc([C@@H]2Cc3nc[nH]c3CN2C(=O)Nc2ccc(Cl)cc2)n1,i,-3%[70.6 µM],i,100µM*,89µM*
CCOc1cc2c(cn1)NCCN(Cc1ccccc1O)C2,i,1%[70.6 µM],i,?,-20%[138 µM]
COc1cccc(-c2ccc(CN3CCCC(NC(=O)N(C)C)C3)cc2)c1 (configuration not stated),i,·,·,?,?
SMILES,GPT2 inh,NPR1 antag,Luciferase inh,HEK293 tox,3T3 cytotox
CC(C)COC(=O)N1C[C@@H](CO)[C@@H]2Oc3c(F)cccc3[C@@H]21,·,·,·,?,32µM*
Cc1ccc(C(=O)N2CCC(Oc3ccc(NC(=O)c4ccccc4)cn3)C2)cc1 (configuration not stated),-7%,?,i,?,?
O=C(Nc1ccc([C@@H](O)[C@H]2COCC(=O)N2Cc2ccccn2)cc1)C1CC1,-7%[88.5 µM],-3%[70.6 µM],i,-2%[172 µM],-5%[138 µM]
O=C1OCC2(CCN(Cc3ccn[nH]3)C2)N1CCN1CCOCC1 (configuration not stated),-8%[88.5 µM],·,·,·,·
COc1ccc(-c2[nH]nc3ncc(-c4ccc(C)cc4)nc23)cc1F,-13%[88.5 µM],-4%[70.6 µM],i,45µM*,40µM*
O=C(Cc1c[nH]c2ncc(-c3ccccc3)cc12)NC1CCOCC1,0%[88.5 µM],-9%[70.6 µM],i,?,?
COc1ccc(CN[C@H]2[C@H](O)[C@H](O)C[C@@H]2c2ccc(C(F)(F)F)cc2)cc1,i,-15%[70.6 µM],i,45µM*,28µM*
Cc1ccc(OCC(=O)N2CCC3(CC2)CC(N2CCOCC2)CCO3)cc1 (configuration not stated),-9%,·,·,-1%,-15%
COCCn1c(C)nnc1-c1cc(-c2ccc(OC)c(OC)c2)ccn1,i,2%[70.6 µM],i,2%[172 µM],89µM*
O=C(Cn1ccn2nc3c(c2c1=O)CCCCC3)Nc1ccccc1F,i,0%,45µM*,-26%,-10%
Cc1nn(C)c(C)c1S(=O)(=O)N1CCCC(C(=O)N2CCCn3nc(-c4ccc(F)cc4)cc3C2)C1 (configuration not stated),-3%,·,·,32µM*,?
COc1cccc(Nc2ncc3c(n2)C(C)(C(=O)NCc2cccnc2)CC3)c1 (configuration not stated),-10%[88.5 µM],-2%[70.6 µM],i,79µM*,?
CCc1ccc(S(=O)(=O)N2CCC(n3cnnc3CC)CC2)cc1,5%,-21%,i,-26%,?
COCCN[C@@H]1C[C@@H]2c3[nH]c4ccccc4c3C[C@@H](C(=O)OC)N2[C@H](c2ccc(C(F)(F)F)cc2)C1,i,-2%,i,35µM*,45µM*
CC(=O)N[C@H]1C[C@@H](c2nc(-c3ccccc3)no2)N(C)C1,-17%[88.5 µM],0%[70.6 µM],i,2%[230 µM],1%[230 µM]
O=C1NC2(CCCN(C(=O)c3ccccc3F)C2)COc2ccccc21 (configuration not stated),-2%,13µM*,i,35µM*,?
O=C(C1CCN(c2nc(-c3ccccc3)nc3c2CCC3)CC1)N1CCNCC1,-6%,10%,i,?,?
O=C(Cc1c[nH]c2ncc(-c3ccccc3)cc12)N1CC[S+](=O)([O-])CC1,5%[88.5 µM],0%[70.6 µM],?,-1%[172 µM],?
COc1ccc(C(=O)N2CCc3ccc(C(=O)NCc4ccc(C)o4)cc32)cc1,-4%,-2%,i,?,-21%
CC1=C[C@@H](CNC(=O)CC2(CC(=O)O)CCCC2)[C@H](C(C)C)C[C@H]1Cc1nc2ccc(F)cc2[nH]1,-8%,-14%,i,-15%,-17%
CCC1Oc2ccc(NC(=O)c3ccc4c(c3)OCO4)cc2CN(Cc2ccccc2)C1=O (configuration not stated),1%,-2%,i,89µM*,-26%
